Laboratory results: PubChem BioAssay (NCI)
Several values for one entry are separate records, joined by “and”; a condition that tells them apart may be missing. Equal values may be shown once. Compounds without any hit were thinned out: in the full panel of roughly 83,000, 20% have a hit.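 Step 1: grow cells in 96-well plates. Step 2: add test compound at a single concentration. Step 3: incubate 48 h. Step 4: record percent growth.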 Activity calls are given as the source filed them. How the source made its calls: active means growth percent below 10; inactive means the rest.

Key:
Test in all cases: NCI-60 one-dose screen, 48 h (100 = growth as untreated, 0 = no growth, -100 = all killed)
Settings in all cases: 10 µM
[1] = test system: RPMI-8226 leukemia
[2] = test system: OVCAR-8 ovarian
[3] = test system: OVCAR-5 ovarian
[4] = test system: OVCAR-4 ovarian
[5] = test system: SK-OV-3 ovarian
[6] = test system: IGROV1 ovarian
[7] = test system: OVCAR-3 ovarian
[8] = test system: HS 578T breast
[9] = test system: NCI/ADR-RES ovarian
[10] = test system: T-47D breast
[11] = test system: BT-549 breast
[12] = test system: MDA-MB-435 melanoma
[13] = test system: SW-620 colon
[14] = test system: MCF7 breast
[15] = test system: HCT-116 colon
[16] = test system: HCC-2998 colon
[17] = test system: KM12 colon
[18] = test system: MDA-MB-468 breast

Measured: growth

COc1cccc(-c2ccnc(/N=C(\N)Nc3ccc(S(=O)(=O)Nc4nc(C)cc(C)n4)cc3)n2)c1
inactive: [1] 90.1% | [2] 102% | [3] 107% | [4] 96% | [5] 84% | [6] 83.4% | [7] 99.3% | [8] 86.4% | [9] 103% | [10] 88.4% | [11] 111% | [12] 109% | [13] 105% | [14] 75.9% | [15] 103% | [16] 114% | [17] 98% | [18] 115%

O=c1oc2ccc(-c3ccc(F)cc3F)cc2c(=O)n1-c1ccc(Cl)c(C(F)(F)F)c1
active: [1] -32.1% | [2] 6.71% | [3] -2.12% | [5] -4.08% | [8] -0.864% | [9] -12.2% | [10] -12.5% | [11] -37.4% | [12] -5.35% | [14] -16.2% | [15] 9.46% | [16] 2.17% | [17] -14% | [18] 3.54% and -40.4%
inactive: [4] 16.1% | [6] 17.8% | [7] 11.7% | [13] 13%

CNCc1cccc2c1OCCCCCC[C@@](C)(O)CC1(CC1)S(=O)(=O)c1ccc(cc1)-c1cnc(N)c(n1)C(=O)N2
inactive: [10] 33.7%
active: [1] -31.3% | [2] -65.5% | [3] -89.7% | [4] -76.9% | [5] -87.9% | [6] -91.2% | [7] -91.1% | [8] -40.5% | [9] -92.1% | [11] -75.2% | [12] -95.2% | [13] -84.6% | [14] -90% | [15] 0.182% | [16] -100% | [17] -68.7% | [18] -98%

O=C(Nc1cc(Cl)cc(Cl)c1)Nc1cc(Cl)cc(Cl)c1
inactive: [4] 10.8%
active: [1] -42.4% | [2] 0.191% | [3] 1.87% | [5] -15.8% | [6] 7.38% | [7] -31.5% | [8] -19.3% | [9] -24.1% | [10] -18.9% | [11] -41.1% | [12] -47% | [13] -42.3% | [14] -21.2% | [15] -79.3% | [16] -27.3% | [17] -22.9% | [18] -40.1%

CN1CCN(c2ccc(Nc3nc(N4CCN(S(=O)(=O)c5ccc(Cl)cc5)CC4)c4sccc4n3)cc2)CC1
active: [1] -23.6% | [2] -82.9% | [3] -80.9% | [4] -82.6% | [7] -34.9% | [10] -34.4% | [12] -100% | [13] -52.2% | [14] -83.5% | [15] -49.9% | [16] -8.56% | [17] -15.3% | [18] -96.7%
inactive: [5] 116% | [6] 84.3% | [8] 83.9% | [9] 16.1% | [11] 64.6%

COc1ccc(CCN2C(=O)/C(=C/c3csc(C#N)n3)SC2=S)cc1
inactive: [3] 76.7% | [4] 38.4% | [5] 96.3% | [6] 26.8% | [8] 16.9% | [9] 47%
active: [1] -0.42% | [2] -5.34% | [7] -39% | [10] -5.27% | [11] -44.6% | [12] -23.6% | [13] -14.6% | [14] -0.841% | [15] -63.2% | [16] -32.8% | [17] -61.4% | [18] -67.2%

CC(C)(C)c1ccc(NCc2cn(-c3ccc(C(=O)O)cc3)nc2-c2ccc(C#N)cc2)cc1
inactive: [1] 14.6% | [2] 28.5% | [3] 32.6% | [4] 36.7% | [5] 112% | [6] 36.5% | [7] 19.7% | [8] 37.4% | [9] 11.7% | [10] 21.4% | [12] 34% | [13] 32.2% | [18] 19%
active: [11] -2.13% | [14] 6.04% | [15] -13.9% | [16] -66.6% | [17] -38.3%

O=C1Nc2cc(Cl)ccc2/C1=C/c1cccc(OCc2ccccc2)c1
active: [1] -34.7% | [2] -65% | [7] -5.96% | [8] -2.85% | [9] -22.2% | [11] -21.8% | [13] 8.71% | [14] 2.6% | [15] 3.32% | [16] -39% | [17] 4.45%
inactive: [3] 11.9% | [4] 36.7% | [5] 32% | [6] 11.1% | [10] 14.7% | [12] 10.5% | [18] 11.9%
